# PubChem BioAssay AID1159580 (chemical genetic matrix, 2015)
# “And” between values parts separate entries of the source, which are not always exact repeats. Equal entries are not always repeated. Among all 5,500 compounds or so, about 2,000 (36%) were called active. Inconclusive results (about 18%) are left out. No stated cut-off is given here; in the data, active means normalized growth mostly below about 0.91 (no sharp cut-off); inconclusive means no clear call, values can overlap the other calls; inactive means mostly above about 0.92. The list shows a part of the results.
# Assay: chemical genetic growth profiling, strain panel (AID 1159580);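 further: tested at 20 µM; growth read once vehicle control cultures reached saturation at 30 °C; 1 = growth at the plate median or of vehicle wells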
# Conditions: S. cerevisiae deletion strains, growth OD
structure (smiles),measurement,setting,value
CC1=C2C(=CO[C@H](C)[C@H]2C)C(=O)C(C(=O)O)=C1O,normalized growth,"locus YAL021C, strain ccr4, stronger effect = lower value",0.993 (inactive)
same,normalized growth,"locus YAL026C, strain drs2, stronger effect = lower value",0.982 (inactive)
same,normalized growth,"locus YAL030W, strain snc1, stronger effect = lower value",0.977 (inactive)
same,normalized growth,"locus YBL061C, strain skt5, stronger effect = lower value",0.977 (inactive)
same,normalized growth,"locus YBR009C, strain hhf1, stronger effect = lower value",0.975 (inactive)
same,normalized growth,"locus YBR021W, strain FUR4, stronger effect = lower value",0.995 (inactive)
same,normalized growth,"locus YBR023C, strain chs3, stronger effect = lower value",0.97 (inactive)
same,normalized growth,"locus YBR171W, strain sec66, stronger effect = lower value",0.981 (inactive)
same,normalized growth,"locus YBR229C, strain ROT2, stronger effect = lower value",0.978 (inactive)
same,normalized growth,"locus YBR231C, strain swc5, stronger effect = lower value",0.979 (inactive)
same,normalized growth,"locus YBR279W, strain paf1, stronger effect = lower value",0.989 (inactive)
same,normalized growth,"locus YCL011C, strain gbp2, stronger effect = lower value",0.975 (inactive)
same,normalized growth,"locus YCL016C, strain dcc1, stronger effect = lower value",0.967 (inactive)
same,normalized growth,"locus YCL029C, strain bik1, stronger effect = lower value",0.986 (inactive)
same,normalized growth,"locus YCL061C, strain MRC1, stronger effect = lower value",0.967 (inactive)
same,normalized growth,"locus YCL069W, strain vba3, stronger effect = lower value",0.991 (inactive)
same,normalized growth,"locus YCR088W, strain abp1, stronger effect = lower value",0.973 (inactive)
same,normalized growth,"locus YDL005C, strain med2, stronger effect = lower value",0.971 (inactive)
same,normalized growth,"locus YDL035C, strain GPR1, stronger effect = lower value",0.995 (inactive)
same,normalized growth,"locus YDL040C, strain nat1, stronger effect = lower value",0.98 (inactive)
same,normalized growth,"locus YDL074C, strain BRE1, stronger effect = lower value",0.996 (inactive)
same,normalized growth,"locus YDL101C, strain DUN1, stronger effect = lower value",0.989 (inactive)
same,normalized growth,"locus YDL134C, strain PPH21, stronger effect = lower value",0.996 (inactive)
same,normalized growth,"locus YDL185W, strain tfp1, stronger effect = lower value",0.991 (inactive)
same,normalized growth,"locus YDL192W, strain arf1, stronger effect = lower value",0.983 (inactive)
same,normalized growth,"locus YDR001C, strain nth1, stronger effect = lower value",0.98 (inactive)
same,normalized growth,"locus YDR069C, strain doa4, stronger effect = lower value",0.976 (inactive)
same,normalized growth,"locus YDR101C, strain arx1, stronger effect = lower value",0.983 (inactive)
same,normalized growth,"locus YDR137W, strain rgp1, stronger effect = lower value",0.912 (inactive)
same,normalized growth,"locus YDR150W, strain NUM1, stronger effect = lower value",0.981 (inactive)
same,normalized growth,"locus YDR159W, strain sac3, stronger effect = lower value",0.957 (inactive)
same,normalized growth,"locus YDR162C, strain NBP2, stronger effect = lower value",0.978 (inactive)
same,normalized growth,"locus YDR195W, strain ref2",0.969 (inactive)
same,normalized growth,"locus YDR297W, strain sur2, stronger effect = lower value",0.989 (inactive)
same,normalized growth,"locus YDR318W, strain mcm21, stronger effect = lower value",0.989 (inactive)
same,normalized growth,"locus YDR334W, strain swr1, stronger effect = lower value",0.991 (inactive)
same,normalized growth,"locus YDR335W, strain msn5, stronger effect = lower value",0.994 (inactive)
same,normalized growth,"locus YDR388W, stronger effect = lower value",0.979 (inactive)
same,normalized growth,"locus YDR392W, strain spt3, stronger effect = lower value",0.821 (inactive)
same,normalized growth,"locus YDR502C, strain sam2, stronger effect = lower value",0.971 (inactive)
same,normalized growth,"locus YEL003W, strain gim4, stronger effect = lower value",0.988 (inactive)
same,normalized growth,"locus YEL037C, strain rad23, stronger effect = lower value",0.997 (inactive)
same,normalized growth,"locus YEL061C, strain CIN8 (second series), stronger effect = lower value",0.99 (inactive)
same,normalized growth,"locus YEL061C, strain CIN8, stronger effect = lower value",0.979 (inactive)
same,normalized growth,"locus YER015W, strain faa2, stronger effect = lower value",0.98 (inactive)
same,normalized growth,"locus YER016W, strain bim1, stronger effect = lower value",0.976 (inactive)
same,normalized growth,"locus YER110C, stronger effect = lower value",0.985 (inactive)
same,normalized growth,"locus YER111C, strain swi4, stronger effect = lower value",0.983 (inactive)
same,normalized growth,"locus YER155C, strain BEM2 (second series), stronger effect = lower value",0.938 (inactive)
same,normalized growth,"locus YER155C, strain BEM2, stronger effect = lower value",0.982 (inactive)
same,normalized growth,"locus YER167W, strain BCK2, stronger effect = lower value",0.969 (inactive)
same,normalized growth,"locus YFR010W, strain ubp6, stronger effect = lower value",0.991 (inactive)
same,normalized growth,"locus YGL078C, strain dbp3, stronger effect = lower value",0.987 (inactive)
same,normalized growth,"locus YGL086W, strain mad1, stronger effect = lower value",0.96 (inactive)
same,normalized growth,"locus YGL167C, strain pmr1, stronger effect = lower value",0.963 (inactive)
same,normalized growth,"locus YGL173C, strain kem1, stronger effect = lower value",0.983 (inactive)
same,normalized growth,"locus YGL227W, strain vid30, stronger effect = lower value",0.989 (inactive)
same,normalized growth,"locus YGL240W, strain doc1, stronger effect = lower value",0.97 (inactive)
same,normalized growth,"locus YGL248W, strain PDE1, stronger effect = lower value",0.991 (inactive)
same,normalized growth,"locus YGL253W, strain hxk2, stronger effect = lower value",1.01 (inactive)
same,normalized growth,"locus YGR135W, strain pre9, stronger effect = lower value",0.999 (inactive)
same,normalized growth,"locus YGR229C, strain SMI1, stronger effect = lower value",0.989 (inactive)
same,normalized growth,"locus YGR252W, strain gcn5, stronger effect = lower value",1.06 (inactive)
same,normalized growth,"locus YHR013C, strain ard1, stronger effect = lower value",0.94 (inactive)
same,normalized growth,"locus YHR027C, strain rpn1, stronger effect = lower value",0.977 (inactive)
same,normalized growth,"locus YHR030C, strain SLT2, stronger effect = lower value",0.977 (inactive) and 0.85 (active)
same,normalized growth,"locus YHR079C, strain IRE1 (second series), stronger effect = lower value",0.985 (inactive)
same,normalized growth,"locus YHR079C, strain IRE1, stronger effect = lower value",0.794 (active)
same,normalized growth,"locus YHR094C, strain hxt1, stronger effect = lower value",0.975 (inactive)
same,normalized growth,"locus YHR129C, strain ARP1, stronger effect = lower value",0.982 (inactive)
same,normalized growth,"locus YHR142W, strain chs7, stronger effect = lower value",1.01 (inactive)
same,normalized growth,"locus YHR200W, strain rpn10, stronger effect = lower value",0.989 (inactive)
same,normalized growth,"locus YIL066C, strain RNR3, stronger effect = lower value",0.995 (inactive)
same,normalized growth,"locus YIL073C, strain SPO22, stronger effect = lower value",0.993 (inactive)
same,normalized growth,"locus YIL125W, strain kgd1, stronger effect = lower value",0.965 (inactive)
same,normalized growth,"locus YIR030C, strain dcg1, stronger effect = lower value",0.976 (inactive)
same,normalized growth,"locus YJL092W, strain hpr5, stronger effect = lower value",0.989 (inactive)
same,normalized growth,"locus YJL095W, strain BCK1 (second series), stronger effect = lower value",0.974 (inactive)
same,normalized growth,"locus YJL095W, strain BCK1, stronger effect = lower value",0.947 (inactive) and 0.851 (active)
same,normalized growth,"locus YJL115W, strain asf1, stronger effect = lower value",0.987 (inactive)
same,normalized growth,"locus YJL129C, strain trk1, stronger effect = lower value",0.927 (inactive)
same,normalized growth,"locus YJL134W, strain LCB3, stronger effect = lower value",0.975 (inactive)
same,normalized growth,"locus YJL154C, strain vps35, stronger effect = lower value",0.993 (inactive)
same,normalized growth,"locus YJL164C, strain tpk1, stronger effect = lower value",0.974 (inactive)
same,normalized growth,"locus YJL166W, strain qcr8, stronger effect = lower value",0.983 (inactive)
same,normalized growth,"locus YJL168C, strain set2, stronger effect = lower value",0.98 (inactive)
same,normalized growth,"locus YJL187C, strain SWE1 (second series), stronger effect = lower value",0.995 (inactive)
same,normalized growth,"locus YJL187C, strain SWE1, stronger effect = lower value",0.979 (inactive)
same,normalized growth,"locus YJR043C, strain POL32, stronger effect = lower value",1.02 (inactive)
